# Experimental data reported in PubChem BioAssay (NCATS).
# Where “and” joins values, the source holds several entries; their conditions need not be identical. Equal entries are not always repeated. Results filed as inconclusive are left out. A call without a number means that no potency is given here. More than one record can exist for a structure, and the calls need not agree. Calls of active or inactive are those of the source. Unless noted, calls follow the shape of the dose curve; as a rule, active = well fitted curve in the direction sought with a large enough effect; inconclusive = small, poorly fitted or top-dose-only effect, or another doubt; inactive = no such curve, though single readings can be large; an effect the other way counts as inactive or inconclusive.
# Experiments:
# [1] = qHTS to identify inhibitors of the type 1 interferon - major histocompatibility complex class I in skeletal muscle: primary screen against the NCATS Mechanism Interrogation Plate v5.0 (MIPE) Libary (AID 1347411); also: nearly all actives have a fitted effect of over 65% in size
# Procedure, shortened: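 Immortalized human C25cl48 myoblasts with HiBit knocked into endogenous HLA-B*08:01 were stimulated with 4.0 ng/ml IFN-beta and exposed to compounds (11-point 1:3 titration, top 46 uM final) for 24 hrs at 37 C; HiBiT lytic luminescence measured.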
# [2] = target: Protein phosphatase 1D (Homo sapiens) (UniProt O15297); test: RapidFire Mass Spectrometry qHTS Assay for Modulators of WT P53-Induced Phosphatase 1 (WIP1) (AID 1347424);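 also: amount of dephosphorylated VEPPL-S-QETFS peptide product formed by WIP1; series mostly up to about 63 µM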
# Sequence of Protein phosphatase 1D (Homo sapiens) (O15297 whole entry, looked up): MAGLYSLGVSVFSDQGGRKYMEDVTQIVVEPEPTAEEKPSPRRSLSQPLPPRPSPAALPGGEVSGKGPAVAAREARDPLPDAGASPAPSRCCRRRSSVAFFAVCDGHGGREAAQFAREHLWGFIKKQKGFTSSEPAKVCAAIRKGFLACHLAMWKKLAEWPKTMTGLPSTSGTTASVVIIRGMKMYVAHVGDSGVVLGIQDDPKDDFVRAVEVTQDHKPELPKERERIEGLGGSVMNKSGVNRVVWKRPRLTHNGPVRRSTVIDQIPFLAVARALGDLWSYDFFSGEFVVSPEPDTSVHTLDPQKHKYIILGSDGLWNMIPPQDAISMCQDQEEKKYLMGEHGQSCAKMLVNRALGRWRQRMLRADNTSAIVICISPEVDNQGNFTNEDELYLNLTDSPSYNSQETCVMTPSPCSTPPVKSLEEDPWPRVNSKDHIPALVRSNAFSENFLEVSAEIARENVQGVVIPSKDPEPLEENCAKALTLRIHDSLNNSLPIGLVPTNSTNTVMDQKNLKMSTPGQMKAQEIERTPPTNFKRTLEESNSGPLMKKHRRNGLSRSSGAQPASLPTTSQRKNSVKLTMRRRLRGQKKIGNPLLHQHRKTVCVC
# Procedure, shortened: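 WIP1 (10 nM final) was preincubated 1 h at room temperature with compounds in Tris-HCl pH 7.5, 30 mM MgCl2, TCEP, EGTA, BSA; 2 uM VEPPL-pS-QETFS phosphopeptide was added for 5 min, quenched with formic acid, and dephosphorylated product quantified by RapidFire MS.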
# [3] = Primary qHTS for inhibitors of La Crosse Virus (LACV) - induced cell death in SH-SY5Y cells (AID 1508616); also: potency is read from the fitted curve at half-maximal effect
# Procedure, shortened: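 Luminescent ATP readout (ATPLite 1step, 5 min room temperature) measured rescue from LACV-induced death after 6 days of infection at 0.01 MOI; normalized to infected DMSO wells and uninfected DMSO wells.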
# [4] = target: Calcium and integrin-binding protein 1 (Homo sapiens) (UniProt Q99828); test: Primary qHTS for Identification of Calcium Integrin Binding Protein 1 (CIB1) Competitor (AID 1508620);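 also: GST tagged CIB1 binding a fluorescein labelled alphaIIb integrin peptide tracer; top concentration of the series differs between compounds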
# Sequence of Calcium and integrin-binding protein 1 (Homo sapiens) (Q99828 whole entry, looked up): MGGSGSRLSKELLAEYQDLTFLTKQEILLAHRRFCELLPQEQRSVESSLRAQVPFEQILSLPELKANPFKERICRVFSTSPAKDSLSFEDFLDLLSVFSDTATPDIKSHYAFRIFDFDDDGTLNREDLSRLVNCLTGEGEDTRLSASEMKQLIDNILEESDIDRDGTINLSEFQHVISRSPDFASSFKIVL
# Procedure, shortened: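 Fluorescence polarization competition: CIB1-GST (1 uM final) preincubated with compound 15 min at room temperature, then FITC-labeled alphaIIb peptide (100 nM final) added for another 15 min. Polarization read at Ex 480/Em 540.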
# [5] = Primary qHTS for small molecule stabilizers of the endoplasmic reticulum resident proteome: Secreted ER Calcium Modulated Protein (SERCaMP) assay (AID 1508630); also: potency is read from the fitted curve at half-maximal effect
# Procedure, shortened: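 GLuc-SERCaMP-expressing SH-SY5Y cells, pretreated 16 h with compound, are challenged with thapsigargin to empty ER calcium stores; after 4 h, coelenterazine is added directly to the medium and luminescence is imaged.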
# [6] = A High-Content qHTS Against Drug Library for the Identification of Small Molecules that Inhibit DYT1 Early Onset Primary Dystonia-Associated Cell Pathology (AID 1645839; calls by dose curve; also: series mostly up to about 46 µM)
# Procedure, shortened: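 Readout: %pathology, the punctate EGFP-TorsinA distribution from imaging, as the primary channel and cell count as the toxicity counterscreen. HEK293 Flp-In cells expressing delE TorsinA were induced with tetracycline and treated with compound for 48 h.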
# [7] = target: Cytochrome P450 2D6 (Homo sapiens) (UniProt P10635); test: Cytochrome P450 family 2 subfamily D member 6 (CYP2D6) small molecule antagonists: luciferase biochemical (cell-free) qHTS assay (AID 1645840; active = well fitted curve in the direction sought with a large enough effect in the repeat runs; an effect the other way counts as inactive or inconclusive; also: nearly all actives have a fitted effect of over 55% in size; also: potency is read from the fitted curve at half-maximal effect)
# Sequence of Cytochrome P450 2D6 (Homo sapiens) (P10635 whole entry, looked up): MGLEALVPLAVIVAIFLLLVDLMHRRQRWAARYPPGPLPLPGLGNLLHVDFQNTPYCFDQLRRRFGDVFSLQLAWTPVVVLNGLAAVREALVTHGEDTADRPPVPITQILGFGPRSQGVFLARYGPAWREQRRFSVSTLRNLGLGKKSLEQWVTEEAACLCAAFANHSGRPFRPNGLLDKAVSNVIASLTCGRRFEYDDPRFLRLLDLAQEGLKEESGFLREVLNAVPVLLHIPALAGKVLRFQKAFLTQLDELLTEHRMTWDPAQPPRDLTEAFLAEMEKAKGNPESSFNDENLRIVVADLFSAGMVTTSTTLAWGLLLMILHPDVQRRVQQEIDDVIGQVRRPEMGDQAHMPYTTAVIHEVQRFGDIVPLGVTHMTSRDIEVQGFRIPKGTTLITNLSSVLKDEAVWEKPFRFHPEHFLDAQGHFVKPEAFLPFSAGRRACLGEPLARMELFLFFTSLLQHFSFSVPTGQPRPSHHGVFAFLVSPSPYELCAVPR
# Procedure, shortened: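 P450-Glo luminescent screen: recombinant CYP2D6 enzyme–proluciferin substrate mix preincubated with compound 10 min at room temperature, then NADPH regeneration added for 1 h at room temperature. Detection reagent added for 20 min; luciferin light read as relative luminescence units.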
# [8] = target: Cytochrome P450 2C9 (Homo sapiens) (UniProt P11712); test: Cytochrome P450 family 2 subfamily C member 9 (CYP2C9) small molecule antagonists: luciferase biochemical (cell-free) qHTS assay (AID 1645842; active = well fitted curve in the direction sought with a large enough effect in the repeat runs; an effect the other way counts as inactive or inconclusive; also: nearly all actives have a fitted effect of over 55% in size; also: potency is read from the fitted curve at half-maximal effect)
# Sequence of Cytochrome P450 2C9 (Homo sapiens) (P11712 whole entry, looked up): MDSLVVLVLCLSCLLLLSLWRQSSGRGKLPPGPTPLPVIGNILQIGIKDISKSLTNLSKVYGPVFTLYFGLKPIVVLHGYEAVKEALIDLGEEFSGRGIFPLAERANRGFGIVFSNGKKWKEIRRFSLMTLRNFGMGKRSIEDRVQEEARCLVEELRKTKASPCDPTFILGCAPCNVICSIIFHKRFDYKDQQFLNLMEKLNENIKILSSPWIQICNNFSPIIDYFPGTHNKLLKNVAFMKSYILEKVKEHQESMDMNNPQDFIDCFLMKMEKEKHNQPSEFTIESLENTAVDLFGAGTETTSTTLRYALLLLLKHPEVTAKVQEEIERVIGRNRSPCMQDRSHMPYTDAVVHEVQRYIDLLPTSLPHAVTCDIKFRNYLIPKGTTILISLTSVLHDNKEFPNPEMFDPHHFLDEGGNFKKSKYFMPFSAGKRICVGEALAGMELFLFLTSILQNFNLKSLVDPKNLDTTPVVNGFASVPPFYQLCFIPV
# Procedure, shortened: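 Luminescence, after 20 min with luciferin detection reagent, reflected CYP2C9 turnover during a 1 h NADPH-driven reaction at 37C. Enzyme-substrate mix contained 0.4% bovine serum albumin and was preincubated with compound 10 min at room temperature.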
# [9] = target: Protein phosphatase 1D (Homo sapiens) (UniProt O15297); test: Rhodamine-PBP qHTS Assay for Modulators of WT P53-Induced Phosphatase 1 (WIP1) (AID 1347425)
# Procedure, shortened: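 The read-out is the change in Rhodamine-PBP fluorescence (f1 - f0, ex 525/em 598 nm) as Pi is released, read each minute for 11 min. Final reaction: 5 nM WIP1, 10 uM phosphopeptide VEPPL-pS-QETFS, 10 uM Rh-PBP, 50 mM Tris-HCl pH 7.5, 30 mM MgCl2. Compound was preincubated with enzyme for 1 hour at room temperature.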
# [10] = target: Calcium and integrin-binding protein 1 (Homo sapiens) (UniProt Q99828); test: Confirmatory qHTS for Identification of Calcium Integrin Binding Protein 1 (CIB1) Competitor (AID 1508617); also: nearly all actives have a fitted effect of over 65% in size
# Procedure, shortened: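 Compounds at up to 114 uM final met 1 uM GST-tagged CIB1 for 15 min at room temperature (HEPES pH 7.4, 5 mM CaCl2). FITC-labelled alphaIIb peptide, 100 nM, added; polarization read after 15 min more.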
# [11] = Counterscreen qHTS for small molecule stabilizers of the endoplasmic reticulum resident proteome: GLuc-NoTag assay (AID 1508627);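 also: SH-SY5Y cells given compound then 100 nM thapsigargin to empty ER calcium; series mostly up to about 76 µM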
# Procedure, shortened: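 SH-SY5Y cells stably expressing constitutively secreted GLuc (no SERCaMP tag) were pre-incubated 5 h, treated with compound for 19 h, then 100 nM thapsigargin for 4 h at 37C; medium GLuc read by coelenterazine luminescence.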
# [12] = Confirmatory qHTS for small molecule stabilizers of the endoplasmic reticulum resident proteome: Secreted ER Calcium Modulated Protein (SERCaMP) assay (AID 1508628); also: nearly all actives have a fitted effect of over 40% in size; also: potency is read from the fitted curve at half-maximal effect
# Procedure, shortened: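 We seeded SH-SY5Y-GLuc-SERCaMP cells, added compounds (three concentrations in the primary run, eleven up to 76.6 uM in confirmation), incubated 16 h, depleted ER calcium with thapsigargin, and read luciferase 4 h later.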
# [13] = Cell Viability qHTS for small molecule stabilizers of the endoplasmic reticulum resident proteome (AID 1508629); settings: cell viability counter-screen, 100 nM thapsigargin for final 4 h;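 also: human SH-SY5Y neuroblastoma cells carrying the GLuc-SERCaMP reporter; compound exposure about 46 h in total before the viability read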
# [14] = target: Cytochrome P450 3A4 (Homo sapiens) (UniProt P08684); test: Cytochrome P450 family 3 subfamily A member 4 (CYP3A4) small molecule antagonists: luciferase qHTS assay (AID 1645841; active = well fitted curve in the direction sought with a large enough effect in the repeat runs; an effect the other way counts as inactive or inconclusive; also: nearly all actives have a fitted effect of over 45% in size)
# Sequence of Cytochrome P450 3A4 (Homo sapiens) (P08684 whole entry, looked up): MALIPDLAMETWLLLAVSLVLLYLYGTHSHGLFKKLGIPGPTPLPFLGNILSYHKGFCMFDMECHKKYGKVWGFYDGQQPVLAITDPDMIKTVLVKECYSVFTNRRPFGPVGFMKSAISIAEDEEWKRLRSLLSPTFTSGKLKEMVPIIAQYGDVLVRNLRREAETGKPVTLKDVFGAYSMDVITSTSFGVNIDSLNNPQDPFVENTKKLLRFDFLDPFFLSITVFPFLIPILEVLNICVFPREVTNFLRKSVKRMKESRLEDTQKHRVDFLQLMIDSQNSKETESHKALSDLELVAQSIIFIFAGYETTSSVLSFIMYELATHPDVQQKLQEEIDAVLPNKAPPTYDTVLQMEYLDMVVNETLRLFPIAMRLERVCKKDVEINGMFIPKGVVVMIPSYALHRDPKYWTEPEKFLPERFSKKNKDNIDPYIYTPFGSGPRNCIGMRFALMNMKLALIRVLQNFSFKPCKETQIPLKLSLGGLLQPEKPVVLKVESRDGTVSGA
# Procedure, shortened: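 P450-Glo CYP3A4 enzyme with proluciferin substrate was preincubated with DMSO-dissolved compounds for 10 min at room temperature. NADPH regeneration solution started a 1 h reaction. Detection reagent stopped it, and luminescence was read after 20 min.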
smiles,measurement,setting,value
Cc1nnc(NS(=O)(=O)c2ccc(N)cc2)s1,Potency,[1],inactive
same,outcome,[2],inactive
same,Potency,[3],inactive
same,outcome,[4],inactive
same,Potency,[5],inactive
same,Potency,[6],inactive
same,Potency,[7],inactive
same,Potency,[8],17.4 µM (active)
CN(C)CCc1c[nH]c2ccc(CS(=O)(=O)N3CCCC3)cc12,Potency,[1],inactive
same,outcome,[2],inactive
same,Potency,[3],inactive
same,outcome,[4],inactive
same,Potency,[5],inactive
same,Potency,[6],inactive
same,Potency,[7],inactive
same,Potency,[8],inactive
NNC(=O)c1ccncc1,Potency,[1],inactive
same,outcome,[2],inactive
same,outcome,[9],inactive
same,Potency,[3],inactive
same,outcome,[4],inactive
same,Potency,[5],inactive
same,Potency,[6],inactive
same,Potency,[7],inactive
same,Potency,[8],inactive
CCCCCCNC(=O)n1cc(F)c(=O)[nH]c1=O,Potency,[1],inactive
same,outcome,[2],inactive
same,Potency,[3],inactive
same,outcome,[4],inactive
same,Potency,[5],inactive
same,Potency,[6],inactive
same,Potency,[7],15.5 µM (active)
NCCCC(O)(P(=O)(O)O)P(=O)(O)O,Potency,[1],inactive
same,outcome,[2],inactive
same,outcome,[9],inactive
same,Potency,[3],inactive
same,outcome,[4],inactive
same,Potency,[6],inactive
CCCCOc1ccc(CC(=O)NO)cc1,Potency,[1],inactive
same,outcome,[2],inactive
same,outcome,[9],inactive
same,Potency,[3],inactive
same,outcome,[4],inactive
same,Potency,[5],inactive
same,Potency,[7],12.3 µM (active)
same,Potency,[8],17.4 µM (active)
CO[C@@]12[C@H](COC(N)=O)C3=C(C(=O)C(C)=C(N)C3=O)N1C[C@@H]1N[C@@H]12,outcome,[10],inactive
CCn1cc(C(=O)O)c(=O)c2cc(F)c(N3CCNCC3)nc21,outcome,[11],inactive
same,Potency,[12],inactive
same,max response,[13],28.2% (inactive)
O=NN(CCCl)C(=O)NC1CCCCC1,outcome,[14],inactive
Clc1ccccc1CN1CCc2sccc2C1,outcome,[2],inactive
same,outcome,[9],inactive
same,Potency,[5],inactive
same,Potency,[6],inactive
C1CCC(C(CC2CCCCN2)C2CCCCC2)CC1 (stereo not drawn),outcome,[2],inactive
same,outcome,[9],inactive
same,Potency,[3],inactive
same,outcome,[4],inactive
same,Potency,[5],inactive
same,Potency,[7],0.138 µM (active)
Cc1ncc([N+](=O)[O-])n1CCO,outcome,[2],inactive
same,Potency,[3],inactive
same,outcome,[4],inactive
same,Potency,[5],inactive
same,Potency,[6],inactive
same,Potency,[7],inactive
same,Potency,[8],inactive
CC1(C)[C@H](C(=O)O)N2C(=O)C[C@H]2S1(=O)=O,outcome,[2],inactive
same,outcome,[9],inactive
same,Potency,[3],inactive
same,outcome,[4],inactive
same,Potency,[6],inactive
same,Potency,[7],inactive
same,Potency,[8],inactive
COc1cc([C@@H]2c3cc4c(cc3[C@H](O)[C@H]3COC(=O)[C@H]23)OCO4)cc(OC)c1OC,outcome,[2],inactive
same,Potency,[3],inactive
same,outcome,[4],inactive
same,Potency,[5],inactive
same,Potency,[6],inactive
same,Potency,[7],inactive
same,Potency,[8],1.55 µM (active)
C[C@@H](NCCCc1cccc(C(F)(F)F)c1)c1cccc2ccccc12,outcome,[2],inactive
same,Potency,[3],inactive
same,outcome,[4],inactive
same,Potency,[5],inactive
same,Potency,[7],30.9 nM (active) and 19 nM (active)
same,Potency,[8],26.8 µM (active)
CCn1cc(C(=O)O)c(=O)c2cc(F)c(N3CCN(C)CC3)cc21,outcome,[2],inactive
same,Potency,[3],inactive
same,Potency,[5],inactive
same,Potency,[6],inactive
Cc1cc(NS(=O)(=O)c2ccc(N)cc2)no1,outcome,[2],inactive
same,outcome,[9],inactive
same,Potency,[3],inactive
same,Potency,[6],inactive
CN1CCN(c2c(F)cc3c(=O)c(C(=O)O)cn4c3c2OCN4C)CC1,outcome,[2],inactive
same,Potency,[3],inactive
same,outcome,[4],inactive
same,Potency,[5],inactive
same,Potency,[6],inactive
same,Potency,[7],inactive
same,Potency,[8],inactive
C[C@@H]1C[C@H]2[C@@H]3CCC4=CC(=O)C=C[C@]4(C)[C@@]3(Cl)[C@@H](O)C[C@]2(C)[C@@]1(OC(=O)c1ccco1)C(=O)CCl,outcome,[2],inactive
same,outcome,[9],inactive
same,Potency,[3],inactive
same,outcome,[4],inactive
same,Potency,[7],2.45 µM (active)
same,Potency,[8],4.36 µM (active)
COc1cc2c(Nc3ccc(Br)cc3F)ncnc2cc1OCC1CCN(C)CC1,outcome,[2],inactive
same,outcome,[9],inactive
same,outcome,[4],inactive
same,Potency,[5],inactive
same,Potency,[6],inactive
same,Potency,[7],inactive
same,Potency,[8],inactive
NC(=O)N1c2ccccc2CC(=O)c2ccccc21,outcome,[2],inactive
same,Potency,[3],inactive
same,outcome,[4],inactive
same,Potency,[5],inactive
same,Potency,[7],inactive
same,Potency,[8],inactive
Nc1ccc(S(=O)(=O)Nc2ccccn2)cc1,outcome,[2],inactive
same,Potency,[3],inactive
same,Potency,[5],inactive
same,Potency,[6],inactive
same,Potency,[7],inactive
same,Potency,[8],inactive
COc1ccc2c(c1)c(CC(=O)OCC(=O)O)c(C)n2C(=O)c1ccc(Cl)cc1,outcome,[2],inactive
same,Potency,[3],inactive
same,outcome,[4],inactive
same,Potency,[5],inactive
same,Potency,[6],inactive
same,Potency,[7],inactive
same,Potency,[8],inactive
CO[C@@H]1[C@@H](OC(N)=O)[C@@H](O)[C@H](Oc2ccc3c(O)c(NC(=O)c4ccc(O)c(CC=C(C)C)c4)c(=O)oc3c2C)OC1(C)C,outcome,[9],inactive
same,Potency,[3],inactive
same,outcome,[4],inactive
same,Potency,[12],35.5 µM (active)
same,max response,[13],49.1% (inactive)
same,Potency,[5],31.6 µM (active) and inactive
same,Potency,[6],inactive
same,Potency,[7],inactive
same,Potency,[8],3.09 µM (active)
O=C(O)c1cccnc1,outcome,[2],inactive
same,outcome,[4],inactive
same,Potency,[5],inactive
same,Potency,[6],inactive
same,Potency,[7],inactive
N=C(N)c1ccc(OCCCCCOc2ccc(C(=N)N)cc2)cc1,outcome,[2],inactive
same,outcome,[4],inactive
same,Potency,[5],inactive
same,Potency,[6],inactive
same,Potency,[7],inactive
COC(=O)Nc1nc2ccc(Sc3ccccc3)cc2[nH]1,outcome,[9],inactive
same,Potency,[3],0.199 µM (active)
same,outcome,[4],inactive
same,Potency,[5],inactive
same,Potency,[6],inactive
same,Potency,[7],inactive
same,Potency,[8],inactive
O[C@@H](CNC[C@H](O)[C@H]1CCc2cc(F)ccc2O1)[C@@H]1CCc2cc(F)ccc2O1,outcome,[2],inactive
same,Potency,[3],inactive
same,outcome,[4],inactive
same,Potency,[5],inactive
same,Potency,[7],0.0389 µM (active)
same,Potency,[8],inactive
CCc1c2c(nc3ccc(OC(=O)N4CCC(N5CCCCC5)CC4)cc13)-c1cc3c(c(=O)n1C2)COC(=O)[C@]3(O)CC,outcome,[2],inactive
same,outcome,[9],inactive
same,Potency,[5],inactive
same,Potency,[7],inactive
same,Potency,[8],inactive
COC(=O)Nc1nc2ccc(S(=O)c3ccccc3)cc2[nH]1 (stereo not drawn),outcome,[2],inactive
same,outcome,[9],inactive
same,Potency,[3],0.355 µM (active)
same,outcome,[4],inactive
same,Potency,[5],inactive
same,Potency,[7],12.3 µM (active)
same,Potency,[8],inactive
CS(=O)(=O)c1ccc([C@@H](O)[C@@H](CO)NC(=O)C(Cl)Cl)cc1,outcome,[2],inactive
same,outcome,[9],inactive
same,Potency,[3],inactive
same,outcome,[4],inactive
same,Potency,[5],inactive
same,Potency,[6],inactive
same,Potency,[8],inactive
CC(C)(C)C(=O)OCOP(=O)(COCCn1cnc2c(N)ncnc21)OCOC(=O)C(C)(C)C,outcome,[2],inactive
same,outcome,[4],inactive
same,Potency,[5],inactive
same,Potency,[6],inactive
same,Potency,[7],inactive
same,Potency,[8],inactive
Cc1cccc(N(C)C(=S)Oc2ccc3ccccc3c2)c1,outcome,[2],inactive
same,Potency,[3],inactive
same,outcome,[4],inactive
same,Potency,[5],inactive
same,Potency,[6],inactive
same,Potency,[8],11 µM (active)
